This note sets out measurements from article PMC4336329 (PLoS ONE, 2015).

Hit rate of the full screen: of about 310,000 compounds, about 14,000 (4.5%) showed an effect of 50% or more. Effects have a minus sign here. What follows is part of a selection rich in strong results, with near analogues and random picks from the rest.
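Note: peak tail current of the secondary pulse compared with the same well before compound.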

human ether-à-go-go-related gene (hERG) potassium channel, sequence (Q12809 whole entry, looked up): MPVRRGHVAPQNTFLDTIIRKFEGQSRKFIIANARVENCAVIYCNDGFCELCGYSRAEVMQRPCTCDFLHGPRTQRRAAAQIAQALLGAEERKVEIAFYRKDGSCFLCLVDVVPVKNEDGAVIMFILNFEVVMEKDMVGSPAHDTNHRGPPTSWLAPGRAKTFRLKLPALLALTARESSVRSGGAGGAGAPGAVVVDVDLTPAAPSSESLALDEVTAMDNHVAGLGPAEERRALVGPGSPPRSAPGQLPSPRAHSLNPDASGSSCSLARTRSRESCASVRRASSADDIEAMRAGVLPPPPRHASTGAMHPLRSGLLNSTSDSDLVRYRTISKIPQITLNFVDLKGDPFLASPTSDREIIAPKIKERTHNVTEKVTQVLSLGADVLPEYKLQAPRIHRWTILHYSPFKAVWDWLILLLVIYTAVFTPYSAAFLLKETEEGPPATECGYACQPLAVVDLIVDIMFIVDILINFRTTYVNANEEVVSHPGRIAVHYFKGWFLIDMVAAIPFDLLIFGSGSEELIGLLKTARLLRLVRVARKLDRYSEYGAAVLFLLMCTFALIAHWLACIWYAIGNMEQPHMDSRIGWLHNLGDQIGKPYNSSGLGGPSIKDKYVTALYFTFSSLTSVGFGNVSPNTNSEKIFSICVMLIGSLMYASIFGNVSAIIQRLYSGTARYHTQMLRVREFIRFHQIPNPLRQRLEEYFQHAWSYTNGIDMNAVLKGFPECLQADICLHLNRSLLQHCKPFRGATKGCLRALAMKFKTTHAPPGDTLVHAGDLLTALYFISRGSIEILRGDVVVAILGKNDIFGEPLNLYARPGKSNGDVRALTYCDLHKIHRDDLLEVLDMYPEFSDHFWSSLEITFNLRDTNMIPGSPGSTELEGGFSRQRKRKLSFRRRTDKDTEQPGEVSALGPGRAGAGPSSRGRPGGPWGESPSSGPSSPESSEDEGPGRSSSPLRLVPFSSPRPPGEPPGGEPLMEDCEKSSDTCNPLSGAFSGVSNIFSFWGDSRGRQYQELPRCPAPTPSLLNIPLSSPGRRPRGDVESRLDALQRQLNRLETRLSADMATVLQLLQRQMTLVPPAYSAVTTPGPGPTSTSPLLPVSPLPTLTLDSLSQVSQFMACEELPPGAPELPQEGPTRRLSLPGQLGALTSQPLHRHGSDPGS

This experiment addresses human ether-à-go-go-related gene (hERG) potassium channel (human, UniProt Q12809). Description: primary screen, population patch clamp on CHO cells stably expressing hERG; higher = less effect of the substance.
For `CCOc1cccc(CN2CCCC(N3CCc4cc(OC)c(OC)cc4C3)C2)c1O` (stereo not shown), the “hERG current change (%, negative = inhibition) at 10uM” value was -39.3%.
Under `Cc1cccc(NC(=O)COc2ccccc2C)n1` stands 7.83%.
On to `Cc1cc(Br)ccc1OCCN1CCCC1.O=C(O)C(=O)O`, for which the “hERG current change (%, negative = inhibition) at 10uM” value is -36.8%.
Under `COc1cc(-c2nn3c(COc4ccccc4)nnc3s2)cc(OC)c1OC` stands 14.8%; under `CCOc1ccc(NC(=O)CSc2nc(=O)n(Cc3cccnc3)c3c2CCC3)cc1`, -8.74%.
In the case of `COc1ccc(/C=C/C(=O)Nc2ccccc2C(=O)NCC(c2ccc(OC)cc2)N(C)C)cc1` (stereo not shown) it was -49.6%.
Under `COC(=O)C(Sc1nc(C)cc(C)c1C#N)c1ccccc1` (stereo not shown) stands -10.6%.
Turning to `CN(C)S(=O)(=O)c1cccc(NC(=O)CNCC2CCCCC2)c1.O=C(O)C(=O)O`, the “hERG current change (%, negative = inhibition) at 10uM” value is on record as -1.77%.
Under `Cc1ccc(NC(=O)C(c2ccccc2)N2CCN(CC(=O)NC3CC3)CC2)cc1Cl` (stereo not shown) stands -46.7%.
Turning to `CCOC(=O)c1c(NC(=O)CN2CCOCC2)sc2c1CCCC2=O`, the “hERG current change (%, negative = inhibition) at 10uM” value stood at -6.33%.
With `Fc1ccc2c(c1)nnn2C1CCN(Cc2ccccc2)CC1`, the “hERG current change (%, negative = inhibition) at 10uM” value was -61.4%.
In the case of `CN1C(=O)c2cccc(NC(=O)CCc3ccccc3)c2C1=O` it was -19.6%; in that of `O=C(C1=C[C@@H](c2coc3ccccc3c2=O)C[C@@H](OCc2ccc(CO)cc2)O1)N1CCN(Cc2ccccc2)CC1`, -48%.
In the case of `CCC(C(=O)Nc1ccc([N+](=O)[O-])cn1)c1ccccc1` (stereo not shown) it was -67.4%.
Under `CCN(CC)CCSc1nc(O)c(-c2ccccc2)c(=O)n1-c1ccccc1.Cl` stands 12.1%; under `Cn1c(=O)c2[nH]c(N=Nc3ccc(N)cc3N)nc2n(C)c1=O`, 28.7%.
For `c1ccc(CSc2ccc3nnc(-c4ccccn4)n3n2)cc1`, the “hERG current change (%, negative = inhibition) at 10uM” value is listed as -69.5%.
Under `O=C(NC1CCC(O)CC1)c1cccc2cccnc12` (stereo not shown) stands 7.2%.
In the case of `CC1CC(C)CN(C(=S)SCc2nc(N)nc(Nc3ccccc3)n2)C1` (stereo not shown) it was -6.04%; in that of `COc1ccc(NC(=O)COc2ccc(C)cc2)c([N+](=O)[O-])c1`, 7%.
In the case of `Cc1ccc(S(=O)(=O)N(c2cccc(C(F)(F)F)c2)C2C=CS(=O)(=O)C2)cc1` (stereo not shown), the “hERG current change (%, negative = inhibition) at 10uM” value amounted to 6.3%.
Under `COc1ccc(OC)c(-n2c(=S)[nH]c3cc(C(=O)N4CCC(C(N)=O)CC4)ccc3c2=O)c1` stands -2.14%.
In the case of `COc1cc(OC)c2c(-c3ccccc3)cc(=O)oc2c1C(CC(=O)N1CCOCC1)c1ccc2c(c1)OCO2` (stereo not shown) it was 1.51%.
For `O=C(Nc1cccc(Cl)c1)c1cc([N+](=O)[O-])ccc1N1CCN(CCO)CC1`, the “hERG current change (%, negative = inhibition) at 10uM” value is recorded as -53%.
In the case of `Cc1cc(N2CCN(c3nnnn3-c3ccccc3)CC2)n2ncnc2n1` it was -60.2%.
Under `CC1CCN(CCCNC(=O)c2ccc(CS(=O)(=O)Cc3ccc(Cl)cc3)o2)CC1` stands -44%.
For `O=C(COc1ccc(-n2cnnn2)cc1)N1CCN(c2ccc(F)cc2)CC1`, the “hERG current change (%, negative = inhibition) at 10uM” value is given as -71.5%.
Take `COc1ccccc1OCC(=O)NCCS(=O)(=O)N1CCN(c2ccccc2)CC1`: the “hERG current change (%, negative = inhibition) at 10uM” value is listed as -44.4%.
As for `Cc1nonc1C(=O)N/N=C/c1ccc(O)c(O)c1`, the “hERG current change (%, negative = inhibition) at 10uM” value came out at -29.7%.
In the case of `Cc1cc(C(=O)COC(=O)c2ccncc2)c(C)n1Cc1ccco1` it was 13.7%.
In the case of `COc1ccc(NC(=O)CSc2nc(=O)n(CCN(C)C)c3c2CCCC3)cc1OC` it was -11.5%.
Under `CSc1nsc(SCC(=O)Nc2nc3ccccc3s2)n1` stands 9.66%; under `COc1ccc(NC(=O)c2nnn(CC(=O)Nc3ccccc3OC)c2N)c(OC)c1`, 0.272%.
For `C(=C\c1ccccc1)/CSc1nnc(-c2ccccn2)n1Cc1ccco1`, the “hERG current change (%, negative = inhibition) at 10uM” value is -50.9%.
As for `O=C(N=C1SC2CS(=O)(=O)CC2N1Cc1ccc(F)cc1)C1CCCO1` (stereo not shown), the “hERG current change (%, negative = inhibition) at 10uM” value is given as -5.58%.
Under `O=C1NC(=O)C(CCc2ccncc2)(CCc2ccncc2)C(=O)N1Cc1ccccc1` stands -72.5%.
In the case of `COc1cccc(-c2nc(CS(=O)(=O)CC(=O)NC3CC3)c(C)o2)c1` it was 16.1%; in that of `COc1cc2c(cc1OC)C1=C(C#N)CCC(=O)N1CC2`, 5.55%.
Under `O=C1C[C@H](NC(=O)OCc2ccccc2)CO1` stands 6.32%.
Consider `CCCn1c(=N)c(S(=O)(=O)c2ccc(F)cc2)cc2c(=O)n3ccccc3nc21`, for which the “hERG current change (%, negative = inhibition) at 10uM” value is -8.53%.
Under `Cc1ccc(Cn2c(=O)c3c(nc4n3CCN4Cc3ccco3)n(C)c2=O)cc1` stands -17.9%.
Under `COc1ccc(NC(=O)c2cc(-c3cc(C)cc(C)c3O)n[nH]2)cc1Cl` stands -4.52%.
Under `CCN(CC)c1ccc(C=O)c(OC)c1` stands -9.16%; under `O=C(/C=C/c1ccccc1)Nc1ccc(NC(=O)c2cccs2)cc1`, 6.8%.
As to `CC(C)(C)C(=O)NCCCc1nc2ccccc2n1CCCOc1ccc(Cl)cc1`, the “hERG current change (%, negative = inhibition) at 10uM” value was -57.2%.
Under `CCN1CCCC1CNC(=O)c1cc2c(C)nc3ccccc3c2o1` (stereo not shown) stands -12%.
As for `COc1ccc(OC)c(CN2CCN(S(=O)(=O)c3ccccc3)CC2)c1`, the “hERG current change (%, negative = inhibition) at 10uM” value is on record as -79.2%.
In the case of `O=C(Nc1ccccc1Sc1ccccc1)c1ccc(F)cc1` it was -7.65%; in that of `O=P(Nc1c(Cl)cccc1Cl)(c1ccccc1)c1nc2c(s1)CCCC2` (stereo not shown), 10%.
In the case of `NS(=O)(=O)c1ccc(CCNC(=O)CCCCCNc2nc(=S)[nH]c3ccccc23)cc1` it was 24.4%; in that of `N=c1c(C(=O)NCCN2CCOCC2)cc2c(=O)n3ccccc3nc2n1Cc1ccc(F)cc1`, -76.5%.
In the case of `O=C(CSc1nc2[nH]ncc2c(=O)[nH]1)NCCc1ccccc1` it was 26.9%; in that of `Cc1ccccc1-n1nc2c(c1NC(=O)c1ccc3c(c1)OCO3)CS(=O)(=O)C2`, -17.6%.
In the case of `O=C(CSc1cccc2cccnc12)N/N=C/c1cccc(O)c1`, the “hERG current change (%, negative = inhibition) at 10uM” value is on record as 2.95%.
In the case of `CCNC(=S)NCc1ccc(F)cc1` it was 5.03%; in that of `COc1ccc(Cn2nnnc2C(c2ccc(C)cc2)N2CCN(C3CCCC3)CC2)cc1.Cl` (stereo not shown), -63.8%.
In the case of `Nc1ccccc1C(=O)NCCCN1CCOCC1` it was 15.6%; in that of `COc1ccc(C)cc1S(=O)(=O)N(CC(=O)N1CCCC1)c1ccccc1`, -37.9%.
Under `CCOC(=O)c1c(CSCc2ccccc2)oc2ccc(O)c(CN(C)C)c12.Cl` stands -73.4%.
Take `CCOC(=O)CNC(=O)c1cnn2cccnc12`: the “hERG current change (%, negative = inhibition) at 10uM” value is 2.78%.
In the case of `CC(C)c1cc(NCC2CCCO2)n2c(nc3ccccc32)c1C#N` (stereo not shown) it was -41%; in that of `O=C(COC(=O)CNC(=O)c1ccccc1Cl)Nc1ncc(C(F)(F)F)cc1Cl`, -1.76%.
Turning to `COc1ccc(C2C(C(C)=O)=C(O)C(=O)N2CCc2c[nH]c3ccccc23)cc1` (stereo not shown), the “hERG current change (%, negative = inhibition) at 10uM” value is 13.7%.
Under `COc1ccccc1CNC(=O)C1CCN(S(=O)(=O)c2cccc([N+](=O)[O-])c2)CC1` stands -3.34%; under `Fc1ccccc1NC(=S)NN(Cc1ccccc1)c1ccccc1`, -13.9%; under `CC(=O)Nc1ccc(OCCOc2ccc([N+](=O)[O-])cc2)cc1`, 0.991%.
Consider `COc1cc2c(cc1NC(=O)CSc1nnc(COc3ccc(Cl)cc3)n1C)oc1ccccc12`, for which the “hERG current change (%, negative = inhibition) at 10uM” value is listed as 6.05%.
Under `Br.CCOC(=O)Cn1c(=N)n(Cc2ccccc2)c2ccccc21` stands -34.6%; under `Cc1ccc(-n2c(SCC(=O)N3c4ccccc4Sc4ccccc43)nnc2-c2ccncc2)cc1`, -3.06%.
In the case of `CC(=O)N1N=C(c2cccs2)CC1c1cccc([N+](=O)[O-])c1` (stereo not shown) it was -51.6%.
In the case of `COc1ccc2oc(C(=O)N(C)CCOc3ccccc3)c(C)c2c1` it was -28.9%; in that of `O=C(NC1CCS(=O)(=O)C1)c1ccc2c(c1)OCO2` (stereo not shown), 13%; in that of `Cc1ccc(NC(=S)Nc2ccc(OC(F)F)c(Cl)c2)cc1Cl`, 16.5%.
With `CC(N=Cc1cc([N+](=O)[O-])ccc1O)c1ccccc1` (stereo not shown), the “hERG current change (%, negative = inhibition) at 10uM” value was found to be 11.7%.
Under `COc1ccccc1CCNC(=O)C(=O)NCCC1CCCCN1S(=O)(=O)c1cccs1` (stereo not shown) stands -6.92%; under `Cc1ccc(C(=O)n2nnc3ccccc32)cc1`, 7.37%.
In the case of `O=C(c1cccc([N+](=O)[O-])c1)N1CCN(S(=O)(=O)/C=C/c2ccccc2)CC1` it was -64.3%.
In the case of `Cc1ccsc1C(=O)OCC(=O)NCCNC(=O)COC(=O)c1sccc1C` it was 15.7%; in that of `CCCCNCC(O)(c1ccc(Cl)cc1)c1ccc(Cl)cc1`, -68%; in that of `CN1CCN(c2ccc(-c3ccnn3C(=O)Nc3ccccc3)cc2)CC1`, -11.5%.
As for `COC(=O)Cc1c(CSc2ccccc2)oc2ccc(O)c(CN(C)C)c12`, the “hERG current change (%, negative = inhibition) at 10uM” value was -47.8%.
In the case of `O=C(CN1CCN(CCC(=O)Nc2ccccc2F)CC1)Nc1ccc(Cl)cc1` it was -76.8%; in that of `O=C(NC1CCN(Cc2ccc3ccccc3c2)CC1)c1ccccc1`, -66.3%.
In the case of `C/C(N)=C(/C#N)C(=O)CSc1nc2ccccc2c(=O)n1CCCOC(C)C` it was -21.2%.
Under `CCCCc1cc(=O)oc2c(C)c(OCC(=O)N3CCC(C(=O)O)(c4ccccc4)CC3)ccc12` stands 6.82%.
